Screens from PubChem.
ST2 inh: blocks human ST2 binding to IL-33; AlphaLISA ST2-Fc/biotin-IL-33 interaction, 1 h; 78,000 compounds, 2.3% hits; Q01638; inhibition, % for hits at 17 µM; in the data active means inhibition above about 30%
Large screens that a line does not name were inactive. The entries come from a sample that favours hits as a whole.

CCOc1cc(CN2CCC(O)CC2)ccc1OC	none
COc1ccccc1NC(=O)C1=C(C)NC(SCC(N)=O)=C(C#N)C1c1ccco1 (stereo not given)	none
N#Cc1ccc(C(=O)Nc2ccc3n(c2=O)C[C@H]2C[C@@H]3CN(C(=O)c3cccnc3)C2)cc1	none
CN(C)c1cccc2c(S(=O)(=O)N3CC[C@H]4NC(=O)N(Cc5ccccc5)C(=O)[C@H]43)cccc12	none
Clc1ccc(-c2noc([C@@H]3Cc4nc[nH]c4CN3Cc3cccs3)n2)cc1	ST2 inh 30%
COc1ccc2cc3cc(C(=O)NCc4ccc(C)cc4)sc3nc2c1	ST2 inh 31%
COc1cc(-c2nc(C=C3C(C)=Nc4ccccc43)c(O)o2)cc(OC)c1OC	ST2 inh 34%
O=[N+]([O-])c1cccc(-c2noc([C@@H]3C[C@@H](O)CN3Cc3ccc(CO)o3)n2)c1	ST2 inh 58%
COc1cc(CN2CCN(c3ccc([N+](=O)[O-])cc3)CC2)ccc1O	none
CCOc1ccc(C2Nc3cccc4cccc(c34)N2)cc1	ST2 inh 36%
CCN(CCCNC(=O)c1cc2cc3ccc(OC)cc3nc2s1)c1ccccc1	ST2 inh 31%
O=C(COC(=O)c1ccc(Cl)cc1)c1ccc(Br)cc1	none
Cc1cc(/C=C(\C#N)C(=O)NC2CCCCC2)c(C)n1-c1ccc(F)cc1	none
COc1cc(C2N(Cc3ccccc3)CCN2Cc2ccccc2)ccc1O	none
CCN(CC)C(=O)CSc1nc(O)cc(=O)n1-c1ccc(OC)cc1	none
Cc1c(O)ccc2c(=O)c(Oc3ccccc3)coc12	none
O=C(c1cccc(Br)c1)N1CCOCC1	none
COc1ccc(-c2nn(-c3ccccc3C)cc2CNC2CCOCC2)cc1F	none
C=CCN(Cc1ccc(F)cc1)C(=O)Cc1ccc2nc(C)[nH]c2c1	none
CCCC1(C2CCN(Cc3nccn3C(C)C)CC2)NC(=O)NC1=O (stereo not given)	none
CCOc1cccc(C(=O)Nc2ccc(C)cc2[N+](=O)[O-])c1	none
CC1(C)Cc2nc3sc4c(=O)[nH]cnc4c3cc2CS1	ST2 inh 80.0%
Cc1cccc(N=C2c3ccccc3-c3ncccc32)c1	ST2 inh 41.0%
CNc1nc2c(C)cccn2c(=O)c1C=Nc1ccccc1	ST2 inh 33%
CCOc1ccc(C2CC(c3ccccc3OC)n3ncnc3N2)cc1 (stereo not given)	none
Cc1cc(Nc2ccccc2)nc(Nc2ccc(NC(=O)c3ccc(F)cc3)cc2)n1	none
COc1ccccc1CNc1ccc([N+](=O)[O-])cn1	none
COc1ccc(Cl)cc1N1C(=O)c2c(C)nc3ccccc3c2C1=O	ST2 inh 31%
CCCOc1ccc(-c2nc3s/c(=C\c4ccc(OC)cc4)c(=O)n3n2)cc1	none
O=C(Nc1nc2ccc(Cl)cc2s1)c1ccccc1[N+](=O)[O-]	none
O=C(Nc1ccc(F)cc1F)c1nn(-c2ccc(Cl)cc2)c(=O)c2ccccc12	none
CCCN1CCN(CCCNC(=O)c2cn(CC(C)C)c(=O)c3c2c2ccccc2n3C)CC1	none
CN1CCc2cc(Cl)c(O)cc2[C@@H](c2ccccc2)C1	none
c1ccc(-c2nnc([C@H]3CCN(Cc4ccco4)C3)o2)cc1	none
O[C@@H]1C[C@H]2CN(Cc3ccc(SC4CCCCC4)o3)C[C@H]2C[C@@H]1O	none
COc1ccc(C(=O)Nc2ccc(Nc3nc(C)cc(Nc4ccc(C)cc4)n3)cc2)cc1OC	none
COc1ccc(C)cc1NC(=O)Cc1cccs1	none
CCOC(=O)c1oc2ccccc2c1NC(=O)c1cc2ccccc2o1	none
CCC1CCCCN1CCCNC(=O)c1cc2c(=O)oc3ccccc3c2s1 (stereo not given)	none
COc1ccc(C(=O)NCC(=O)O)cc1	none
CCN(CC)S(=O)(=O)c1cc(Cl)c(OC)cc1Cl	none
Cc1ccc(Nc2cc(C)nc(Nc3ccc(NC(=O)CC(C)(C)C)cc3)n2)cc1	none
COc1ccccc1C(CC(=O)O)c1ccco1 (stereo not given)	none
COc1ccc(OC)c(/C=C2\SC(c3ccccc3)=NC2=O)c1	ST2 inh 51%
Cc1nc(CN2CC(OCc3ccncc3)CN(C(=O)c3sc(C)nc3C)CC2=O)cs1 (stereo not given)	none
CCOc1ccccc1NC(=O)C(NS(=O)(=O)c1cccs1)C(C)C (stereo not given)	none
CCN1C(=O)c2ccc(Br)cc2C1=O	none
COc1cccc2sc(NC(=O)c3cc(=O)c4ccccc4o3)nc12	none
CC(C)(C)NC(=O)CN1C(=O)S/C(=C\c2ccccc2)C1=O	none
CCCCn1c(C)nc2c(sc3nc4c(cc32)COC(C)(C)C4)c1=O	none
O=C(Nc1cccc(NC(=O)c2ccco2)c1)c1cccc(Br)c1	ST2 inh 53.0%
CC(C)(O)C#CCN1CCCCC1	none
Cc1c(CN2CCC3(CC2)C(=O)NCCN3C)[nH]c2c(C)cccc12	ST2 inh 30%
Cc1cc(C(=O)Nc2ccc(N3CCOCC3)cc2)ccc1[N+](=O)[O-]	none
